# High-throughput results from PubChem BioAssay.
# An excerpt weighted towards active compounds, which were near 6.7% of everything screened.
# T cruzi growth-1 – T. cruzi proliferation inhibition; AID 624255; T. cruzi beta-gal in NIH3T3, GalScreen luminescence, 90 h; actives 5.9% (n = 77,000); inhibition, % at 8.34 µM;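 active = mean inhibition above about 93%, with at least 55% of replicates each passing it, limit read from the data, passing the limit was not always enough; inconclusive = only one of those two conditions holds; inactive = neither condition holds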
# C diff growth – C. difficile growth inhibition. Clostridium difficile clinical isolate growth, OD600, 24 h; active compounds read low. actives 0.25% (n = 86,000). growth activity, negative = inhibition, % at 16 µg/mL (by protocol);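 active = mean growth activity at or below -80% and every replicate also at or below -80%; inconclusive = mean at or below -80% but some replicate above -80%; inactive = mean growth activity above -80%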;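 also: 0% = DMSO wells and -100% = levofloxacin 16 µg/mL wells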
# Pf Dd2 growth – inhibitors of Plasmodium falciparum Dd2 growth; P. falciparum Dd2 growth, SYBR Green, 72 h; active compounds read low; activity change, % at 10 µM; actives 2.3% (n = 94,000); AID 1159554; in the data active = activity change below about -80%; inconclusive = no clear call, values can overlap the other calls
# T cruzi growth-2 – inhibitors of T. cruzi proliferation | shares compounds with T cruzi growth-1 | inhibition, % at 8.35 µM | actives 72% (n = 5,600) | T. cruzi beta-gal in NIH3T3, GalScreen luminescence, 90 h;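 active = mean replicate inhibition above about 95% and at least 55% of replicates individually reaching it, limit read from the data; inconclusive = only one of the two criteria is met; inactive = neither criterion is met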
# T cruzi growth-3 – Trypanosoma cruzi proliferation inhibition; shares compounds with T cruzi growth-1; T. cruzi beta-gal in NIH3T3, GalScreen luminescence, 90 h; inhibition, % at 2.09 µM; actives 21% (n = 5,600); AID 651740;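 active = mean inhibition above about 95%, with at least 55% of replicates also reaching it, limit read from the data; inconclusive = meets just one of the two conditions; inactive = meets neither condition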;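 also: plate controls were neutral control median for no effect and positive control median for full effect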
# 3T3 cytotox – NIH/3T3 (mouse) viability loss; NIH/3T3 viability, CellTiter-Glo ATP luminescence, 90 h; actives 14% (n = 5,600); AID 651742; cytotoxicity (signal decrease), % at 8.35 µM; shares compounds with T cruzi growth-1;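 active = mean signal decrease across replicates above about 35% based on untreated-well scatter, with enough replicates individually passing, limit read from the data; inconclusive = no rule stated though some were filed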;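 also: 0% = median of neutral control wells and 100% = median of positive control wells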
# NIH3T3 tox 2 – kills mouse NIH/3T3 fibroblasts; shares compounds with T cruzi growth-1; NIH/3T3 viability, CellTiter-Glo ATP luminescence, 90 h; inhibition, % at 24.9 µM; actives 56% (n = 5,600);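 active = mean loss of cell viability signal at or above a set limit, and enough replicates individually reaching it; inconclusive = meets only the mean limit or only the replicate share; inactive = meets neither condition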;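 also: 0% = median of neutral control wells and 100% = median of positive control wells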
# Starred values were filed as active, the others as inactive; ? = inconclusive; . = no result shown.
SMILES,T cruzi growth-1,C diff growth,Pf Dd2 growth,T cruzi growth-2,T cruzi growth-3,3T3 cytotox,NIH3T3 tox 2
N#C[C@H]1[C@@H](c2ccc(/C=C/c3ccccc3)cc2)[C@@H](CO)N1C(=O)C1CCCC1,?,9,-14,95*,50,23,27*
C[C@H]1CCCCO[C@H](CN(C)Cc2ccc(Cl)c(Cl)c2)[C@@H](C)CN([C@@H](C)CO)C(=O)c2cc(NC(=O)Nc3cccc4ccccc34)ccc2O1,?,-11,-25,112*,111*,2,6
Cc1noc(C)c1NC(=O)Nc1cccc2c1O[C@@H](CN(C)Cc1ccncc1)[C@H](C)CN([C@H](C)CO)C2=O,43,0,4,.,.,.,.
CC(C)CC#Cc1ccc2c(c1)O[C@H](CN(C)C(=O)c1cccnc1)[C@@H](C)CN([C@@H](C)CO)S2(=O)=O,76,7,-22,.,.,.,.
O=C(C[C@H]1CC[C@@H]2[C@H](COC[C@@H](O)CN2CCC(F)(F)F)O1)N1CCC(Cc2ccccc2)CC1,?,-8,-2,37,-24,-13,2
COc1ccc(CN2CC3(CCN(C(=O)Nc4cccc(F)c4)CC3)c3c([nH]c4cc(OC)ccc34)[C@@H]2CO)cc1,.,.,27,.,.,.,.
COc1ccc(CN(C)C[C@H]2OCCCC[C@@H](C)Oc3ccc(NC(=O)Nc4ccc(OC)cc4)cc3C(=O)N([C@H](C)CO)C[C@@H]2C)cc1,38,.,-29,.,.,.,.
CCc1csc(N2[C@H](C#N)[C@@H](c3ccc(-c4ccc(F)cc4)cc3)[C@@H]2CO)n1,93,1,-12,.,.,.,.
COc1ccc(S(=O)(=O)Nc2ccc3c(c2)C(=O)N([C@@H](C)CO)C[C@@H](C)[C@H](CN(C)S(=O)(=O)c2ccc(C)cc2)OCCCC[C@@H](C)O3)cc1,.,.,-60,.,.,.,.
COc1cccc(CNC(=O)c2cc3c(c(-c4cccc(-c5cccc(C#N)c5)c4)n2)[C@H](CCO)N([S@@](=O)C(C)(C)C)C3)c1,74,.,-55,.,.,.,.
C[C@H]1CCCCO[C@H](CN(C)C(=O)Nc2ccc3c(c2)OCO3)[C@@H](C)CN([C@@H](C)CO)C(=O)c2cc(NC(=O)Cc3ccccc3)ccc2O1,?,-1,?,90,60,-7,23
COc1ccc(S(=O)(=O)Nc2ccc3c(c2)C(=O)N([C@@H](C)CO)C[C@@H](C)[C@@H](CN(C)C(=O)Nc2ccc4c(c2)OCO4)OCCCC[C@H](C)O3)cc1,35,1,-51,.,.,.,.
C[C@H]1CN([C@@H](C)CO)C(=O)c2cccc(NC(=O)Nc3ccc4c(c3)OCO4)c2O[C@@H]1CN(C)Cc1ccc(Oc2ccccc2)cc1,92*,3,-15,96*,63,-22,-28
OC[C@@H]1[C@@H](c2ccc(-c3ccccc3F)cc2)[C@H]2CN(Cc3ccncc3)CCCCN12,104*,-4,-46,83,48,29,81*
C[C@@H]1CCCCO[C@@H](CN(C)C(=O)Cc2ccccc2)[C@H](C)CN([C@H](C)CO)C(=O)c2cc(NC(=O)CCC(F)(F)F)ccc2O1,88,-8,-27,.,.,.,.
Cn1cnc(S(=O)(=O)N2CCCCN3[C@H](CO)[C@H](c4ccc(C#CC5CCCC5)cc4)[C@@H]3C2)c1,107*,-17,-20,?,29,29,33*
CO[C@@H]1CN(C)C(=O)c2cc(NC(C)=O)ccc2OC[C@H](C)N(Cc2ccncc2)C[C@H]1C,-30,.,-31,.,.,.,.
CO[C@H](CN(C)S(=O)(=O)c1cccc(Cl)c1)[C@@H](C)CN([C@@H](C)CO)S(=O)(=O)c1cccc(Cl)c1,109*,.,-30,83,19,42*,39*
CNC[C@H]1Oc2c(NC(=O)Nc3ccc(C(F)(F)F)cc3)cccc2C(=O)N([C@@H](C)CO)C[C@H]1C,41,13,-41,.,.,.,.
COc1cccc(CNC(=O)[C@H]2[C@H](CO)[C@H]3Cn4c(ccc(-c5ccncc5)c4=O)[C@@H]2N3C(C)=O)c1,-18,1,5,.,.,.,.
CCC(=O)N1CC2(CCN(Cc3ccc(Cl)cc3)CC2)c2c([nH]c3cc(OC)ccc23)[C@@H]1CO,.,-4,-2,.,.,.,.
C[C@H]1CN([C@@H](C)CO)C(=O)Cc2cc(NS(=O)(=O)c3ccc(Cl)cc3)ccc2O[C@H]1CN(C)C(=O)Nc1ccccc1,1,-6,8,.,.,.,.
